Legend:
Test in all cases: DAPPL (digital affinity profiling via proximity ligation, sequencing); 10 mM Tris-HCl pH 7.5, 50 mM NaCl, 1 mM DTT, 4% glycerol, room temperature, 30 min; GST-TFs on glutathione beads, 16-mer random dsDNA library, 0.1% formaldehyde crosslink after washing; high values mean tight binding
Details in all cases: protein: recombinant; tags: N-terminal GST; dsDNA, one strand shown
FLI1 = biological target: T1, FLI1 (Homo sapiens, UniProt Q01543 1-452)
T1 sequence: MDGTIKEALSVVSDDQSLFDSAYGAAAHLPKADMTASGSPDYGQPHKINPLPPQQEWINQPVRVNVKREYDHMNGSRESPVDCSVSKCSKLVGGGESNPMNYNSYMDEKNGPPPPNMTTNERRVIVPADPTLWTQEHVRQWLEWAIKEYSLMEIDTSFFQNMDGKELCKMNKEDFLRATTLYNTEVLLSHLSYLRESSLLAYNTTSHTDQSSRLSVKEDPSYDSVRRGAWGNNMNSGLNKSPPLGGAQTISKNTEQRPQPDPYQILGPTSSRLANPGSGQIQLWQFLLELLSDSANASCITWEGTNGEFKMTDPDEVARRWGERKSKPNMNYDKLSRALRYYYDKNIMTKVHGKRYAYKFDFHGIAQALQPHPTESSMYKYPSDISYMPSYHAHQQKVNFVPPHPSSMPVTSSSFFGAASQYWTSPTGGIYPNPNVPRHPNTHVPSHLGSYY
Procedure, shortened: (§1)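 After expression in yeast as GST fusions, human transcription factors were bound to glutathione beads, DNA-barcoded and mixed with a tag-only sample. The pools were incubated with 200 nmole of a 16-mer random double-stranded DNA library in Tris/NaCl/DTT/glycerol buffer (30 min, room temperature), washed and crosslinked with 0.1% formaldehyde. Proximity ligation with BsaI/T4 ligase ran for 1 h at 37 °C, before PCR amplification and sequencing on an Illumina NextSeq500. Binding signal is a hexamer's read frequency for a factor divided by its frequency for the tag-only sample.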

ELK1 = biological target: T2, ELK1 (Homo sapiens, UniProt P19419 1-428)
T2 sequence: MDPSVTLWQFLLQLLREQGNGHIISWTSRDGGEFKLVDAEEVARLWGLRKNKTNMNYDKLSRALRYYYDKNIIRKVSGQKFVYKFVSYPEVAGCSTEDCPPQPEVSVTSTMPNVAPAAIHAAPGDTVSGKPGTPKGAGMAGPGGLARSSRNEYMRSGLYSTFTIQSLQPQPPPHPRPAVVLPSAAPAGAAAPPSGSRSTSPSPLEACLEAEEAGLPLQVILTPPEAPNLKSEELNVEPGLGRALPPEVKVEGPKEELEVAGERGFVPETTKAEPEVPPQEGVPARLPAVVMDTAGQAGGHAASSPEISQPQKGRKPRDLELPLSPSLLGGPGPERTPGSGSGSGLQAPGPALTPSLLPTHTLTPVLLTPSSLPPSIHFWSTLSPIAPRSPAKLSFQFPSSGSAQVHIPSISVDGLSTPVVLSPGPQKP
Procedure, shortened: as §1

GABPA = biological target: T3, GABPA (Homo sapiens, UniProt Q06546 1-454)
T3 sequence: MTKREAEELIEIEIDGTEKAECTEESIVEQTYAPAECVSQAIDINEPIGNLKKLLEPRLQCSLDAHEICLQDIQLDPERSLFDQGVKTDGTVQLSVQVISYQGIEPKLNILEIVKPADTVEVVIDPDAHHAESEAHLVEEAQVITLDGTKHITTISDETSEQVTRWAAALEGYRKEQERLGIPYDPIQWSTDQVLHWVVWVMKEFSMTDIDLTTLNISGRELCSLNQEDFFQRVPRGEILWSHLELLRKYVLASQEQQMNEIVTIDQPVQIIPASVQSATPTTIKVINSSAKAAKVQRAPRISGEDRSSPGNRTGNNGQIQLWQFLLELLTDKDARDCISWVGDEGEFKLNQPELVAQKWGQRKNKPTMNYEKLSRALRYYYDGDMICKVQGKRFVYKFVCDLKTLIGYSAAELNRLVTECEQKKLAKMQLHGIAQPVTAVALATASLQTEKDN
Procedure, shortened: as §1

ERG = biological target: T4, ERG (Homo sapiens, UniProt P11308 1-479)
T4 sequence: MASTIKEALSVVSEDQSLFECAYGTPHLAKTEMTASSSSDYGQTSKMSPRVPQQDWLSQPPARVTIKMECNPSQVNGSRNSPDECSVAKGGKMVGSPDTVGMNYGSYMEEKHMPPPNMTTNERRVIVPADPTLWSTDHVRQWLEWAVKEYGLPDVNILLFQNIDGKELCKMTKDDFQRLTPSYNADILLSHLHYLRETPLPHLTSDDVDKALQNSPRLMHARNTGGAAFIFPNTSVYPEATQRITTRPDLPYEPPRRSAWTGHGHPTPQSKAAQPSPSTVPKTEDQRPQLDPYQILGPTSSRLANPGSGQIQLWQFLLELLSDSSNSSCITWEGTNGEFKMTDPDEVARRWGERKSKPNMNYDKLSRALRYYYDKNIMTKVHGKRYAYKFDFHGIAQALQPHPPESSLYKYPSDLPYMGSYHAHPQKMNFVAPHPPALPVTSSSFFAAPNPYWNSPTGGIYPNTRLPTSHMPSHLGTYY
Procedure, shortened: as §1

ELF1 = ELF1 (Homo sapiens, UniProt P32519 1-619)
Sequence of ELF1 (P32519 whole entry): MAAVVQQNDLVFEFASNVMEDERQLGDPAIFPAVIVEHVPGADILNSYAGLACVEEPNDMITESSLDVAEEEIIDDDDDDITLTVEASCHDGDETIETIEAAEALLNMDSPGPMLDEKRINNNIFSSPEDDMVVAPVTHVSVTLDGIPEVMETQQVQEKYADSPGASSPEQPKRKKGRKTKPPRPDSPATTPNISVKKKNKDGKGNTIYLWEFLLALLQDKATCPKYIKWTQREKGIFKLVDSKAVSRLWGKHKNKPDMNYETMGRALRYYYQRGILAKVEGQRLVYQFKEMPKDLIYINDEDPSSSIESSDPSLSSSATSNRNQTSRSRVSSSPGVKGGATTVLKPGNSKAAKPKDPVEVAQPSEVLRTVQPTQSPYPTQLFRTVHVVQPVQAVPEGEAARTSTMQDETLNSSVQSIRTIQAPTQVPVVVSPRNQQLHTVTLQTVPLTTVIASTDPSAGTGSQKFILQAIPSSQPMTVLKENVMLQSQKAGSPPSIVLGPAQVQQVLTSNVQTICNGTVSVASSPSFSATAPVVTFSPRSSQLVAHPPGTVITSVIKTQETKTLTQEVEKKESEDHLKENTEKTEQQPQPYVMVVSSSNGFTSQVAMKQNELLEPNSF
Procedure, shortened: as §1

EHF = biological target: T5, EHF (Homo sapiens, UniProt Q9NZC4 1-300)
T5 sequence: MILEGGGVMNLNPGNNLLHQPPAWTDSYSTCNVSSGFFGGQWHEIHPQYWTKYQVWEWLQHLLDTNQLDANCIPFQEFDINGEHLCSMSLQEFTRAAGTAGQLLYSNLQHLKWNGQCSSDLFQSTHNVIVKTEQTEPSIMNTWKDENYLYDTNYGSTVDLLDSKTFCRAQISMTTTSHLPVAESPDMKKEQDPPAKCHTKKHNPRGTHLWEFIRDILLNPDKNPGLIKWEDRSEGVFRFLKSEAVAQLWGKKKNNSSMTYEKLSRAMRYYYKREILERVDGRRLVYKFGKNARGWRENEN
Procedure, shortened: as §1

SPI1 = SPI1 (Homo sapiens, UniProt P17947 1-270)
Procedure, shortened: as §1

SPIB = SPIB (Homo sapiens, UniProt Q01892 1-262)
Sequence of SPIB (Q01892 whole entry): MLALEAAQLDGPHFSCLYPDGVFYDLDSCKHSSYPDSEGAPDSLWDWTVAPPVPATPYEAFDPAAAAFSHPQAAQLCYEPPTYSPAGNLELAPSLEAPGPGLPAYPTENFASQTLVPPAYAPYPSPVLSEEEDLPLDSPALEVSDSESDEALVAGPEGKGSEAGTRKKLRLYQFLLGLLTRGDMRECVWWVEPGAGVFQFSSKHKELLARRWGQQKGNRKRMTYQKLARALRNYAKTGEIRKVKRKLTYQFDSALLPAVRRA
Procedure, shortened: as §1

ELK3 = biological target: T6, ELK3 (Homo sapiens, UniProt P41970 1-407)
T6 sequence: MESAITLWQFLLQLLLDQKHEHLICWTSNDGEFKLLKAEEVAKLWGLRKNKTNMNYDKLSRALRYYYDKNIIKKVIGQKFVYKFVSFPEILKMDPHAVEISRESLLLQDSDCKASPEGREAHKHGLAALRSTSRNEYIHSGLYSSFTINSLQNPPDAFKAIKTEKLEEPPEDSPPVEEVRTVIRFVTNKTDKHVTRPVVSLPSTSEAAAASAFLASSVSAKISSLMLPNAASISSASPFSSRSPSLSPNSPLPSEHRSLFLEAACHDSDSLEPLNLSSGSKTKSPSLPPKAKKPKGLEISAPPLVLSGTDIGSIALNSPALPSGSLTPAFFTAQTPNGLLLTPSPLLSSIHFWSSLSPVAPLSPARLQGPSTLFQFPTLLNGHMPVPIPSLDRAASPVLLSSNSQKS
Procedure, shortened: as §1

FEV = biological target: T7, FEV (Homo sapiens, UniProt Q99581 1-238)
T7 sequence: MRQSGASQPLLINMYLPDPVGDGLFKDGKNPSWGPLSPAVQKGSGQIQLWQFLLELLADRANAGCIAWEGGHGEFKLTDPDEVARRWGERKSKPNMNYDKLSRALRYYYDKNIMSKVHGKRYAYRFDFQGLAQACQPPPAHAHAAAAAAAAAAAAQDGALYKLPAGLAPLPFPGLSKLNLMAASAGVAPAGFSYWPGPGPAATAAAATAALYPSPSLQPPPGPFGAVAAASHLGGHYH
Procedure, shortened: as §1

ETV5 = ETV5 (Homo sapiens, UniProt P41161 1-510)
Sequence of ETV5 (P41161 whole entry): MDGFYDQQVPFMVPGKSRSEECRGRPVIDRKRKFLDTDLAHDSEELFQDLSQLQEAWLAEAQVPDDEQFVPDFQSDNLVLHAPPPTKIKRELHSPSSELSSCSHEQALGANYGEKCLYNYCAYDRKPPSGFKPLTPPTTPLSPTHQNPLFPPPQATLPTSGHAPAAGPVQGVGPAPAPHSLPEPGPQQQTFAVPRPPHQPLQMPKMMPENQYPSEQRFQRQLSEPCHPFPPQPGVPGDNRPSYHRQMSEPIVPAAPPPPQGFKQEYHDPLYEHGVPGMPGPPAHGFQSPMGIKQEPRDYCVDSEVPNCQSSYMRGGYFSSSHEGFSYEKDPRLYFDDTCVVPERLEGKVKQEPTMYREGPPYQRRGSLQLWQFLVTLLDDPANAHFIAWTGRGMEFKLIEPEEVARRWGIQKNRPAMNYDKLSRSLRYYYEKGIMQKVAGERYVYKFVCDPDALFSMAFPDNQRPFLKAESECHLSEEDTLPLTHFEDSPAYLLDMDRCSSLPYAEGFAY
Procedure, shortened: as §1

SPIC = biological target: T8, SPIC (Homo sapiens, UniProt Q8N5J4 1-248)
T8 sequence: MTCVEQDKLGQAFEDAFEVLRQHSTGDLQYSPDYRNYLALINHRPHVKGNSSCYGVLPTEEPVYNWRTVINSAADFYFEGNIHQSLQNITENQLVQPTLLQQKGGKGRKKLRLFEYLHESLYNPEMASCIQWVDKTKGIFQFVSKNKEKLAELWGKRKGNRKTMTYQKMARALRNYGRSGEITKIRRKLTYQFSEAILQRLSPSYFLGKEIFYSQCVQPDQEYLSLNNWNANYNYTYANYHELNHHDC
Procedure, shortened: as §1

ELF4 = ELF4 (Homo sapiens, UniProt Q99607 1-663)
Sequence of ELF4 (Q99607 whole entry): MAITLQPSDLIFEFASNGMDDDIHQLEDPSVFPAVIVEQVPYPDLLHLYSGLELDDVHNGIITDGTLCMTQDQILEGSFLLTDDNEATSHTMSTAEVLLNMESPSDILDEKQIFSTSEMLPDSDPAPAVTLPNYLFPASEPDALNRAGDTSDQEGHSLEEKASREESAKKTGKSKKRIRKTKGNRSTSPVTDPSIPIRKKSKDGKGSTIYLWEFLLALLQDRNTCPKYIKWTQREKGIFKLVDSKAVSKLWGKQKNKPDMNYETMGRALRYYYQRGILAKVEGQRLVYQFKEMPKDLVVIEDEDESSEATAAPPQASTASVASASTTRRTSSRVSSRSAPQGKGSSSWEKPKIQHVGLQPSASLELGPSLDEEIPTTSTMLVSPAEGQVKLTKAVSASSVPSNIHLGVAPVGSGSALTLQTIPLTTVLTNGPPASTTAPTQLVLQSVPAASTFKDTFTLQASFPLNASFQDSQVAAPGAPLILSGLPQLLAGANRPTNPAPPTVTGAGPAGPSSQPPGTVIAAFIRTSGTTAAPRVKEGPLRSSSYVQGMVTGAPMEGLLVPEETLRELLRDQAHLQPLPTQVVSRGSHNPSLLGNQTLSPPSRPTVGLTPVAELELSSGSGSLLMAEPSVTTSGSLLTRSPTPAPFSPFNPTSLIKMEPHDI
Procedure, shortened: as §1

ETV1 = ETV1 (Homo sapiens, UniProt P50549 1-477)
Sequence of ETV1 (P50549 whole entry): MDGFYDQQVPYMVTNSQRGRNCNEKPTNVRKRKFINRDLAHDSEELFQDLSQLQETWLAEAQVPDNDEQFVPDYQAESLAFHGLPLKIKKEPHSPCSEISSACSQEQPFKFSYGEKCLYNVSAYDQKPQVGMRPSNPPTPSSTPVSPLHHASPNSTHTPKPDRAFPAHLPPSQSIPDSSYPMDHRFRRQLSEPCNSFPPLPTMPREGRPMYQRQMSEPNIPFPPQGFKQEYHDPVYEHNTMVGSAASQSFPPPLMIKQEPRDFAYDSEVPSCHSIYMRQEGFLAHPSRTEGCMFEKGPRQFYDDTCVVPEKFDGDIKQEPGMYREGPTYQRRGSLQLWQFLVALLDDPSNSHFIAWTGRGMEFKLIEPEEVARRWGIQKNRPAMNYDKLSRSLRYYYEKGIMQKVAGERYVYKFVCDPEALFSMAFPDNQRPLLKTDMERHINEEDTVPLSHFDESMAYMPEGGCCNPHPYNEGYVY
Procedure, shortened: as §1

ERF = biological target: T9, ERF (Homo sapiens, UniProt P50548 1-548)
T9 sequence: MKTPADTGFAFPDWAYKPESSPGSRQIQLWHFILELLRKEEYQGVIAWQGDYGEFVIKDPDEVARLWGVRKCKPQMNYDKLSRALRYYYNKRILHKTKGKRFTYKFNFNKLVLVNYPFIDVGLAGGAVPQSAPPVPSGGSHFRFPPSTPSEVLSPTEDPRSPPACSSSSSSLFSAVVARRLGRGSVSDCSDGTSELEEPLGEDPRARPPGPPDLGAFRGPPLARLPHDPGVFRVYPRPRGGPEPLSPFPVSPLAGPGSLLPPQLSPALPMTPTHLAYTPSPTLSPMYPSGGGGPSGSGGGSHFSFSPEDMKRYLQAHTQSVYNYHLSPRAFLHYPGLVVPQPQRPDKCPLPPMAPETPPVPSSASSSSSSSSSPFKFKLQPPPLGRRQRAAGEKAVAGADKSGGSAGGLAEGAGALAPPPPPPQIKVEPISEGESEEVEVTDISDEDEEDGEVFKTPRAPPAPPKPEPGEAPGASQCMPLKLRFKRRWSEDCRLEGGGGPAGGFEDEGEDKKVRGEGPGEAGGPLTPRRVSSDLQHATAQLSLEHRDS
Procedure, shortened: as §1

ETV3L = biological target: T10, ETV3L (Homo sapiens, UniProt Q6ZN32 1-361)
T10 sequence: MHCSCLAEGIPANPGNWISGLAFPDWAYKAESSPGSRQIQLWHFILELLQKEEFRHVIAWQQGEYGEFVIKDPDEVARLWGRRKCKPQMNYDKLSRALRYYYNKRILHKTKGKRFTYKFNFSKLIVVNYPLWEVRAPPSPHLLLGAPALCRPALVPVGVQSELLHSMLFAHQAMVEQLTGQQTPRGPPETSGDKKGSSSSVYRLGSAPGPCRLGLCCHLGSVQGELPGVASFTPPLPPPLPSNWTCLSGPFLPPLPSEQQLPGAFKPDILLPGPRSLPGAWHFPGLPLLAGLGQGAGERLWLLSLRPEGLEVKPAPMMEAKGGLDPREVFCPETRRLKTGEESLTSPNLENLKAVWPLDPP
Procedure, shortened: as §1

ETS2 = biological target: T11, ETS2 (Homo sapiens, UniProt P15036 1-469)
T11 sequence: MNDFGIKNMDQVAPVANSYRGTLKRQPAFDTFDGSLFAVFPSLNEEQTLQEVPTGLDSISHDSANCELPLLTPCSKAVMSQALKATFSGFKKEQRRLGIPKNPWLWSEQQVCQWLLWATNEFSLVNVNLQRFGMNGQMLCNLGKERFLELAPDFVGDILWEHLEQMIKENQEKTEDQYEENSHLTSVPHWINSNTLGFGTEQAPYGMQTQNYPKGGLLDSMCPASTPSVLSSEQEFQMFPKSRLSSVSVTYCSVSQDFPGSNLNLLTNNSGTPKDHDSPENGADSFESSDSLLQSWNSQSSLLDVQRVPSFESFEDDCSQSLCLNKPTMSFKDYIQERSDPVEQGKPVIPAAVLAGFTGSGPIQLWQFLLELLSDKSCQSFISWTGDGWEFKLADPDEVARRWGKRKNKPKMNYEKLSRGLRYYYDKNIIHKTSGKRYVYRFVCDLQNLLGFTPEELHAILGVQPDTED
Procedure, shortened: as §1

SPDEF = biological target: T12, SPDEF (Homo sapiens, UniProt O95238 1-335)
T12 sequence: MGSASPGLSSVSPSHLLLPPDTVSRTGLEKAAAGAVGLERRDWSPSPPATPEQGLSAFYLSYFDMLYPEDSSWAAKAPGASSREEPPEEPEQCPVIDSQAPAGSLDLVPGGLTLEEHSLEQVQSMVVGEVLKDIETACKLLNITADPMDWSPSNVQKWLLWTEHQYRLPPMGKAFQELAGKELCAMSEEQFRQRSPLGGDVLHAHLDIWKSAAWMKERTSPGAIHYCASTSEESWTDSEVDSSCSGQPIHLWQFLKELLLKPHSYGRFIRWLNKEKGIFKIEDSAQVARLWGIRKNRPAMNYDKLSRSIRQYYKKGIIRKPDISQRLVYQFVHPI
Procedure, shortened: as §1

ETV3 = biological target: T13, ETV3 (Homo sapiens, UniProt P41162-2 1-143)
T13 sequence: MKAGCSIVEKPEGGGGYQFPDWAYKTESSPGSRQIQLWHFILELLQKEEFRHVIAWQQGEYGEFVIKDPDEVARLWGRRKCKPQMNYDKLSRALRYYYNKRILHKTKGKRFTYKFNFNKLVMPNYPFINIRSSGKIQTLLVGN
Procedure, shortened: as §1

ETV6 = ETV6 (Homo sapiens, UniProt P41212 1-452)
Sequence of ETV6 (P41212 whole entry): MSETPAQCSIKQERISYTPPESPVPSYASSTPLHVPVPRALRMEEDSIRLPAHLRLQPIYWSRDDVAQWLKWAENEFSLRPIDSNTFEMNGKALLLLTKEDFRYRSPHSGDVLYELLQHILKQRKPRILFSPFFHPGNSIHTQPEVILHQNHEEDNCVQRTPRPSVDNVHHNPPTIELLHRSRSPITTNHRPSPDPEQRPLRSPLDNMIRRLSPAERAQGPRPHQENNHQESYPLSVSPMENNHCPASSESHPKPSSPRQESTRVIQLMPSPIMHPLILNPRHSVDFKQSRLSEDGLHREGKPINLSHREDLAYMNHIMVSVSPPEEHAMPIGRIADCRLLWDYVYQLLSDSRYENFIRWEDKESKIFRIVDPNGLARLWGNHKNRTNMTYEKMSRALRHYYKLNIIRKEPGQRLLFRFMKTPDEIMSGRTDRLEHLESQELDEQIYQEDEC
Procedure, shortened: as §1

GAAGTC was tested, and the binding signal (FLI1) was 1.15 fold enrichment (6-mer frequency, TF over GST control), the binding signal (ELK1) was 1.2 fold enrichment (6-mer frequency, TF over GST control) and the binding signal (GABPA) was 1.04 fold enrichment (6-mer frequency, TF over GST control). For the same sequence, the binding signal (ERG) was 1.33 fold enrichment (6-mer frequency, TF over GST control), the binding signal (ELF1) was 1.1 fold enrichment (6-mer frequency, TF over GST control) and the binding signal (EHF) was 1.13 fold enrichment (6-mer frequency, TF over GST control). For the same sequence, the binding signal (SPI1) was 1.51 fold enrichment (6-mer frequency, TF over GST control), the binding signal (SPIB) was 1.22 fold enrichment (6-mer frequency, TF over GST control) and the binding signal (ELK3) was 1.19 fold enrichment (6-mer frequency, TF over GST control). The binding signal (FEV) was 1.22 fold enrichment (6-mer frequency, TF over GST control), the binding signal (ETV5) was 1.17 fold enrichment (6-mer frequency, TF over GST control) and the binding signal (SPIC) was 1.23 fold enrichment (6-mer frequency, TF over GST control). For the same sequence, the binding signal (ELF4) was 1.08 fold enrichment (6-mer frequency, TF over GST control), the binding signal (ETV1) was 1.22 fold enrichment (6-mer frequency, TF over GST control) and the binding signal (ERF) was 1.11 fold enrichment (6-mer frequency, TF over GST control). The binding signal (ETV3L) was 1.14 fold enrichment (6-mer frequency, TF over GST control), the binding signal (ETS2) was 1.19 fold enrichment (6-mer frequency, TF over GST control) and the binding signal (SPDEF) was 1.06 fold enrichment (6-mer frequency, TF over GST control). The binding signal (ETV3) was 1.21 fold enrichment (6-mer frequency, TF over GST control) and the binding signal (ETV6) was 1.22 fold enrichment (6-mer frequency, TF over GST control).

Reference: publication PMC7862700, “An all-to-all approach to the identification of sequence-specific readers for epigenetic DNA modifications on cytosine”
